DT40 TDP1 no CPT = qHTS for Inhibitors of human tyrosyl-DNA phosphodiesterase 1 (TDP1): qHTS in cells in absence of CPT. DT40 Tdp1-/- hTDP1 cells, no CPT, ATP luminescence, 48 h. Potency, µM (highest dose often 46.2 µM), without a hit: top-dose activity change, negative = growth inhibition, actives largely listed as inhibitors. 420,000 compounds, 15% hits; further: potency means the concentration at half of the fitted maximal effect; nearly all actives have a fitted effect of over 55% in size
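Chicken DT40 Tdp1-/- cells complemented with human TDP1, screened without camptothecin (DMSO vehicle only), 400 cells/well. Compounds pin-transferred, cells incubated at 37 °C for at least 48 hr. Growth read as ATP-dependent luminescence (CellTiter-Glo, 30 min at RT).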
TDP1 cell CPT = growth inhibition of DT40 Tdp1-/-;hTDP1 cells with camptothecin (screen for TDP1 inhibitors); AID 686979; 420,000 compounds, 12% hits; Potency, µM (highest dose often 46.2 µM), inactives show at the top dose activity change, negative = growth inhibition, actives largely listed as inhibitors; chicken DT40 Tdp1-/-;hTDP1 cells + 20 nM CPT, ATP luminescence, 48 h; further: potency means the concentration at half of the fitted maximal effect; nearly all actives have a fitted effect of over 55% in size
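Cell growth measured by CellTiter-Glo luminescence after a minimum 48 h, 37 C compound exposure with 20 nM CPT in Tdp1-knockout DT40 cells stably expressing hTDP1, seeded 400/well; qHTS titration format.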
CtBP-E1A blk = blocks the CtBP interaction with E1A. AlphaScreen GST-E1A/His-CtBP binding, 1536-well; active compounds read low. activity change, % (no concentration beside the values). 340,000 compounds, 0.49% hits. AID 651724; in the data active means activity change below about -65%; inconclusive means mostly about -30% to -63%
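Steps: dispense buffer (Tris pH 8.0, NaCl 300 mM, TCEP 1 mM, BSA, Tween 20); add 5X protein mix (GST-E1A, His-CtBP, 125 nM each); pin 23 nL compound; 2 h at 37 °C, dark; add 5X beads (50 ug/mL); 1 h; read.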
IL-1B inflam inh = inhibitors of inflammasome signaling (IL-1 beta secretion); activity change, % at 57.5 µM; 360,000 compounds, 4.7% hits; THP-1 LPS/ATP IL-1B secretion, AlphaLISA, 16 h; active compounds read low; in the data active means activity change below about -50%; inconclusive means mostly about -30% to -49%
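Secreted IL-1B measured by AlphaLISA bead assay after 16 h compound exposure of THP-1 cells; compounds (final up to 57.5 uM) added 1 h before LPS (250 ng/mL) and ATP (1.25 mM) stimulation; lower signal means less secretion.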
Six1-Eya2 inh = inhibitors of human Six1/Eya2 interaction. 360,000 compounds, 0.56% hits. AlphaScreen GST-Six1/His-Eya2 binding, biochemical; active compounds read low. Q15475+O00167. activity change, % (no concentration beside the values); in the data active means activity change below about -65%; inconclusive means mostly about -30% to -63%
Target sequence (O00167 whole entry, looked up): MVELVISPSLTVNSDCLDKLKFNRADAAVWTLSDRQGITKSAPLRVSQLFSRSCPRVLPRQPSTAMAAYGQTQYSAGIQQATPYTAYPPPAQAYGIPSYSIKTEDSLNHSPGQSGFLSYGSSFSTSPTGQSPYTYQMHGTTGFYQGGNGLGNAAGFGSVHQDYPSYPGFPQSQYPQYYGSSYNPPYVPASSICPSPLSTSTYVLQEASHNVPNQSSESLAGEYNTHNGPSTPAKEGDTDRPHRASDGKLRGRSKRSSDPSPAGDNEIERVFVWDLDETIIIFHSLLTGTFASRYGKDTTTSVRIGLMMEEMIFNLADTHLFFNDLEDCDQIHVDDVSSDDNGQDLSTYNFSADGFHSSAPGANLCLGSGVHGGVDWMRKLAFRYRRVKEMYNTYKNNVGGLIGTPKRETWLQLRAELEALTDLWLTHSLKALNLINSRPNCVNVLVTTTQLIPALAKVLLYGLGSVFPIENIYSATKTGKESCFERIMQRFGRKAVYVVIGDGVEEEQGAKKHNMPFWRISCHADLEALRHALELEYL
Target sequence (Q15475 whole entry, looked up): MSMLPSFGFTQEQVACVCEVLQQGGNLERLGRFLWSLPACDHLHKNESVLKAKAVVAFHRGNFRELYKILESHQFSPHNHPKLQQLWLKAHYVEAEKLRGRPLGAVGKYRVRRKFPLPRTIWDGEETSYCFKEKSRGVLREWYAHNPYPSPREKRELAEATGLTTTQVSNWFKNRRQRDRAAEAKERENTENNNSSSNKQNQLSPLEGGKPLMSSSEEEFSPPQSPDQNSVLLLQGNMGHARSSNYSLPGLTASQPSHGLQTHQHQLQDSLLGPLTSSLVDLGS
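AlphaScreen with GST-Six1 and His-Eya2 (5X mix: 250 nM and 500 nM), glutathione donor and nickel acceptor beads; buffer 50 mM Tris pH 8.0, 300 mM NaCl, 1 mM TCEP; 1 h at 37 C in the dark.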
TDP1 block = inhibitors of human tyrosyl-DNA phosphodiesterase TDP1. recombinant TDP1, AlphaScreen DNA substrate cleavage. Potency, µM (top dose mostly 130 µM), for inactives: at the highest dose activity change, negative = inhibition, usual class: inhibitors. AID 485290. 350,000 compounds, 0.28% hits; further: potency means the concentration at half of the fitted maximal effect; nearly all actives have a fitted effect of over 40% in size
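AlphaScreen read-out: signal falls as enzyme removes the 3' tyrosine-FITC from a 5'-biotinylated DNA oligo (15 nM, 5 min, RT). Enzyme was E. coli-made recombinant Tdp1 at 1 nM, exposed to compound for 15 min beforehand; beads 10 ug/ml, 10 min.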
Starred values were filed as active, the others as inactive; i = inactive; ? = inconclusive; / = no result shown; [ ] = dose if it differs, or a comment. Hits are enriched below; roughly 18% of the tested compounds scored in any of these assays. Unless noted, the call rests on the fitted dose curve; in most records, active means well fitted curve in the direction sought with a large enough effect; inconclusive means small, poorly fitted or top-dose-only effect, or another doubt; inactive means no such curve, though single readings can be large; an effect the other way counts as inactive or inconclusive. On the % scale 0 is the no-effect control and ±100 the full control effect.

SMILES | DT40 TDP1 no CPT | TDP1 cell CPT | CtBP-E1A blk | IL-1B inflam inh | Six1-Eya2 inh | TDP1 block
CCc1ncn(CCc2ccccc2OC)c1C(C)C | 4.61µM* | 3.66µM* | 0.3 | 39.6 | -6.4 | /
COc1ccc(C(=O)NCCCN2CCCC2=O)cc1 | -1.5% | -3.4% | 1.0 | 30.4 | 2.5 | 4.0%
Cc1cccc(Oc2nc3c(c(=O)n(C)c(=O)n3C)n2Cc2ccccc2)c1C | ? | 7.1% | / | / | / | /
O=C(Nc1ccccc1NC(=O)c1ccc(F)cc1)c1ccc(F)cc1 | -28.5% | 0.9% | / | 6.7 | -1.0 | /
CC(=O)N1c2ccc(S(=O)(=O)NCCC(=O)NC3CCC(C)CC3)cc2CC1C (configuration not stated) | -8.1% | -18.0% | -1.0 | 28.7 | -0.4 | 0.3%
COC(=O)c1ccccc1NC(=O)Nc1cccc(OCc2cc(=O)n3cccc(C)c3n2)c1 | ? | -20.5% | / | / | / | 2.7%
COc1ccc(NC(=O)/C(=C\c2ccc(F)cc2)NC(=O)c2ccco2)cc1 | -24.1% | 1.2% | -2.1 | -8.8 | 3.0 | 0.3%
Cc1ccc(C(C(=O)Nc2ccc(C(C)C)cc2)N(C)C(=O)c2ccc(=O)[nH]c2)cc1 (configuration not stated) | 18.4µM* | -10.3% | -19.1 | -14.7 | -5.6 | 0.0%
Cc1cc(C(=O)NC2CCCc3c2cnn3-c2ccc(C)c(C)c2)no1 (configuration not stated) | ? | 14.6µM* | 1.6 | 23.2 | -3.3 | 2.0%
COc1ccc(-c2cnc(C(O)c3ccc(-c4ccccc4)cc3)[nH]2)cc1 (configuration not stated) | ? | ? | -15.5 | -5.5 | -19.5 | /
O=c1ccc(-c2ccc(S(=O)(=O)NCC3CCN(Cc4ccccc4F)CC3)s2)n[nH]1 | 18.1% | 9.9% | -87.8* | -6.0 | -84.3* | 4.9%
Clc1cccc(-c2sc(Nc3ccccc3)n[n+]2-c2ccccc2)c1Cl | 18.4µM* | ? | -4.9 | -0.4 | -12.4 | /
O=C1CC(c2cc(F)cc(F)c2)c2cc3c(cc2N1)OCO3 (configuration not stated) | 16.4µM* | ? | / | / | / | 0.0%
Cc1ccc(NC(=O)/C=C/c2ccc([N+](=O)[O-])s2)cc1 | 3.66µM* | 3.26µM* | -26.8 | -95.9* | 0.9 | 0.0%
COCCCNc1nc2c(c(=O)n(Cc3cccc(Br)c3)c(=O)n2C)n1C | ? | -29.9% | -19.5 | 28.2 | -19.5 | /
CC(C)COC(=O)N1CCCCC1c1cc(C(=O)NCc2ccccc2)no1 (configuration not stated) | ? | 18.4µM* | 6.4 | -10.3 | 2.5 | /
COc1ccccc1OCCNC(=O)c1ccco1 | 26.1% | -6.9% | 10.5 | 18.4 | 5.7 | 4.6%
C/C(=N\Nc1nnc2c3ccccc3n(C)c2n1)c1ccc(C)o1 | ? | -18.1% | 1.1 | -65.2* | -28.6 | 5.8%
Cc1cc(N2CCN(C(C(=O)NC3CCCC3)C(C)C)CC2)c2ccccc2n1 (configuration not stated) | -16.3% | -25.1% | 0.0 | -11.5 | 12.5 | /
O=C(C=Cc1ccc(Cl)s1)c1ccc(Cl)s1 | ? | ? | -8.1 | -51.0* | -5.7 | /
C[C@@H]1C(NC(=O)c2ccccc2)CC2CC1C2(C)C (some centres not stated) | ? | ? | 5.4 | 6.6 | 4.4 | 10µM*
CCOC(=O)/C=C1\Nc2ccccc2OC1=O | 10.3µM* | 8.2µM* | -21.5 | 4.6 | -3.4 | 5.4%
CCC(=O)Nc1ccc2nc(SCC(=O)N3CCOCC3)sc2c1 | -7.3% | 1.4% | -15.9 | 0.0 | -2.6 | 4.6%
CSc1ccc(CNc2nnnn2C)cc1 | -0.9% | 2.6% | -10.9 | -19.2 | 6.3 | -1.8%
O=C(C[n+]1cc(-c2ccc(Cl)c(Cl)c2)n2c1CCC2)OCc1ccccc1 | -13.9% | -13.4% | -13.5 | i | -7.7 | -4.6%
SMILES | DT40 TDP1 no CPT | TDP1 cell CPT | CtBP-E1A blk | IL-1B inflam inh | Six1-Eya2 inh | TDP1 block
C=CCN(c1ccccc1Cl)S(=O)(=O)c1cccc(C(=O)NCCc2ccc(OC)cc2)c1 | 20.6µM* | ? | -13.2 | 0.0 | 6.4 | 1.8%
c1cc(-c2ccncc2)ccn1 | 16.4µM* | 10.3µM* | 3.2 | 28.7 | 0.0 | 7.2%
COc1ccc(NS(=O)(=O)c2cccc(C(=O)N3CCN(Cc4ccc5c(c4)OCO5)CC3)c2)cc1 | ? | 25.9µM* | -9.6 | -24.8 | -28.1 | 2.5%
O=C(NCCc1ccccc1)C(=O)NCC(c1cccs1)S(=O)(=O)c1cccs1 (configuration not stated) | ? | 16.4µM* | / | / | / | 5.2%
Cc1cc(C)c(C(=O)c2cccs2)c(C)c1 | -5.3% | 0.9% | 23.9 | -0.8 | 9.4 | /
COc1ccc(C2CC(c3ccc4ccccc4c3OC(C)=O)=NN2C(C)=O)cc1 (configuration not stated) | 9.2µM* | 10.3µM* | -4.7 | -26.4 | 10.3 | 0.6%
Cc1cccc(C(=O)N2CCN(c3ccc(C(F)(F)F)cn3)CC2)c1C | 20.6µM* | 13µM* | 9.1 | -26.1 | 4.6 | 5.9%
CCOc1cccc2c1OC(c1cc(OC)c(OC)c(OC)c1)N1N=C(c3ccc(C)o3)CC21 (configuration not stated) | 25.9µM* | ? | -8.3 | ? | -5.8 | 4.4%
COc1cccc(-c2nc(N3CCCC3)c3ccccc3n2)c1O | 11.6µM* | 18.4µM* | -2.8 | 15.9 | -7.5 | 7.1%
CC1(C(=O)NCCC(F)(F)F)Cc2c(-c3ccccc3)ccnc2O1 (configuration not stated) | 5.8µM* | 6.51µM* | 2.2 | 0.0 | -0.4 | /
O=[N+]([O-])c1ccc(-c2nn(-c3ccccc3)cc2/C=N/n2c(-c3ccncc3)n[nH]c2=S)cc1 | 18.4µM* | ? | 5.1 | 16.6 | -0.6 | /
Cc1ccc(-c2cc(C(=O)N/N=C/c3cccnc3)n[nH]2)o1 | -28.5% | -1.3% | -12.8 | -14.1 | -5.1 | 5.1%
CC(C)CNC(=O)CSc1nc(-c2cccs2)cc(C(F)(F)F)n1 | ? | ? | 1.4 | -1.3 | -2.1 | 0.1%[56.1 µM]
CC(C)(C)c1ccc(C(=O)NCC(c2cccs2)S(=O)(=O)c2cccs2)cc1 (configuration not stated) | ? | ? | / | / | / | 0.0%
